The source made the active and inactive calls. Unless noted, the rule behind the calls is not given here.
How the values were obtained:
[1] = test system: Wnt5a (protein binding on small-molecule microarray); assay: small molecules binding Wnt5a protein – biophysical, small-molecule microarray, 635/667 nm fluorescence, primary screen (AID 1142); conditions: 635 nm fluorescence, higher = more signal;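 note: fluorescence read at 667 nm with signal to noise per printed feature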
[2] = ATP-based viability of Huh7 replicon cells – cell-based, CellTiter-Glo luminescence, basal, 48 h, cytotoxicity control for HCV replication inhibitor project, primary screen (AID 1143); conditions: higher = more signal, called active from +8 up or from −8 down;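 note: Huh7 hepatoma cells carrying a hepatitis C replication reporter with no stimulus; test concentration not given here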
[3] = Pseudomonas biofilm growth suppression – PAO1 strain, BacTiter-Glo luminescence, LB-PBS, primary screen (AID 1144); conditions: P. aeruginosa PAO1 biofilm, 12 h, higher = more signal
[4] = basal CRE-LacZ reporter activity in PC12 – cell-based, unstimulated, primary screen (AID 1145); conditions: no forskolin, luminescence, 4.5 h, higher = more signal, called active from +8 up or from −8 down
[5] = forskolin-driven CRE-LacZ activity in PC12 – cell-based, CRE-LacZ reporter, forskolin-stimulated, primary screen (AID 1146); conditions: luminescence, 4.5 h, higher = more signal, called active from +8 up or from −8 down;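 note: PC12 cells with 6xCRE LacZ reporter stimulated by forskolin 10 µM; beta-galactosidase reporter signal reflecting CREB driven transcription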
[6] = target: Streptavidin (Streptomyces avidinii) (UniProt P22629); assay: compounds binding control protein streptavidin – biophysical, small-molecule microarray, 635/667 nm fluorescence, artefact control for SMM compound annotation, primary screen (AID 1147); conditions: higher = more signal;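 note: signal reflects streptavidin binding to arrayed compounds as a control protein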
Chain of Streptavidin (Streptomyces avidinii) (P22629 whole entry, looked up): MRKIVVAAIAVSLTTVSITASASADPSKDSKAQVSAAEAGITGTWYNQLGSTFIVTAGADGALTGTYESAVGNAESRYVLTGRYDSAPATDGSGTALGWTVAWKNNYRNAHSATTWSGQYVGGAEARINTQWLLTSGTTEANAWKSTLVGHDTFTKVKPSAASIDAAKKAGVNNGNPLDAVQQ

[7] = probe aInhba binding on compound microarray – biochemical, small-molecule microarray, 635/667 nm fluorescence, primary screen (AID 1148); conditions: higher = more signal;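 note: score merges 667nm spot fluorescence with signal-to-noise for antibody binding to printed compounds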
Torsin-1A (Homo sapiens) [8] = target: Torsin-1A (Homo sapiens) (UniProt O14656); assay: TOR1A wild-type binding on microarray – cell lysate, small-molecule microarray, lysate, 635/667 nm, primary screen (AID 1149); conditions: COS7 hTOR1A-WT lysate, 635 nm fluorescence, higher = more signal
Chain of Torsin-1A (Homo sapiens) (O14656 whole entry, looked up): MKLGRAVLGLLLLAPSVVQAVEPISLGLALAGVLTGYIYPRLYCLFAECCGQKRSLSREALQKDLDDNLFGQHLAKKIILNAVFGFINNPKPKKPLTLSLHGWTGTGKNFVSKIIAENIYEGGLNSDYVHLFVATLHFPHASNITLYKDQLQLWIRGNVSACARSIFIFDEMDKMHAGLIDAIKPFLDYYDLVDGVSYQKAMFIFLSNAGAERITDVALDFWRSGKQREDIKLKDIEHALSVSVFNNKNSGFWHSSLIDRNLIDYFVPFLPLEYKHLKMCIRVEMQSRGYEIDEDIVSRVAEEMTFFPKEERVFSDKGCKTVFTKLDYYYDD

Torsin-1A (Homo sapiens) [9] = target: Torsin-1A (Homo sapiens) (UniProt O14656); assay: torsin A mutant lysate binding on microarrays – cell lysate, small-molecule microarray, COS7 lysate, 635/667 nm fluorescence, primary screen (AID 1150); conditions: COS7 hTOR1A mutant lysate, 635 nm fluorescence, higher = more signal;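 note: score pools 667 nm emission and signal to noise measuring lysate protein binding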
[10] = test system: Sonic hedgehog protein (Shh); assay: Sonic hedgehog microarray binding compounds – biochemical, small-molecule microarray, 635/667 nm fluorescence, primary screen (AID 1151); conditions: 635 nm fluorescence, higher = more signal;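 note: Shh protein binding to compounds spotted on small-molecule microarray slides; score combines spot fluorescence intensity with signal-to-noise across triplicate slides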
[11] = optical density shifts of acrAB sulA E. coli – strain DRC41, OD650, 48 h, E. coli filamentation inducer project, primary screen (AID 1152); conditions: higher = more signal, called active from +8 up or from −8 down;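 note: E. coli MC1000 strain DRC41 lacking acrAB efflux pump and sulA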
[12] = probe aLefty1 binding on compound microarray – biochemical, small-molecule microarray, 635/667 nm fluorescence, primary screen (AID 1153); conditions: higher = more signal;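 note: score merges spot fluorescence with signal-to-noise ratio from the scanned slide images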
[13] = plasmodial surface anion channel blockers, osmotic lysis – cell-based, P. falciparum Indochina, OD700, 1 h, primary screen (AID 1154); conditions: P. falciparum Indochina infected RBC osmotic lysis, higher = more signal, called active from +8 up or from −8 down
[14] = plasmodial surface anion channel blockers, osmotic lysis – cell-based, P. falciparum Indochina, OD700, 2 h, primary screen (AID 1155);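 note: lysis reports solute entry through the parasite surface anion channel PSAC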; conditions: P. falciparum Indochina infected erythrocytes, higher = more signal, called active from +8 up or from −8 down
[15] = changes in parasitized red cell lysis, either direction – P. falciparum Indochina, OD700, 3 h, PSAC antagonist project, primary screen (AID 1156); conditions: P. falciparum-infected erythrocytes, osmotic lysis, higher = more signal, called active from +8 up or from −8 down
[16] = plasmodial surface anion channel blockers, osmotic lysis – cell-based, P. falciparum Indochina, OD700, 18 h, primary screen (AID 1157); conditions: P. falciparum Indochina infected erythrocytes, osmotic lysis OD700, 18 h; higher = more signal, called active from +8 up or from −8 down
[17] = S6 kinase pathway phospho-S6 level changes – cell-based, A549, cytoblot, luminescence, serum-stimulated, primary screen (AID 1158); conditions: 5 h, higher = more signal;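 note: serum-stimulated A549 lung adenocarcinoma cells; signal is phosphorylated S6 detected by cytoblot immunostaining with HRP secondary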
[18] = target: NADPH oxidase 2 (Homo sapiens) (UniProt P04839); assay: compounds shifting NOX2 Amplex Red fluorescence – cell-based, HEK293-NOX2, PMA-stimulated, NOX inhibitor project, primary screen (AID 1159); conditions: 45 min, higher = more signal, called active from +8 up or from −8 down; note: test concentration not given here
Chain of NADPH oxidase 2 (Homo sapiens) (P04839 whole entry, looked up): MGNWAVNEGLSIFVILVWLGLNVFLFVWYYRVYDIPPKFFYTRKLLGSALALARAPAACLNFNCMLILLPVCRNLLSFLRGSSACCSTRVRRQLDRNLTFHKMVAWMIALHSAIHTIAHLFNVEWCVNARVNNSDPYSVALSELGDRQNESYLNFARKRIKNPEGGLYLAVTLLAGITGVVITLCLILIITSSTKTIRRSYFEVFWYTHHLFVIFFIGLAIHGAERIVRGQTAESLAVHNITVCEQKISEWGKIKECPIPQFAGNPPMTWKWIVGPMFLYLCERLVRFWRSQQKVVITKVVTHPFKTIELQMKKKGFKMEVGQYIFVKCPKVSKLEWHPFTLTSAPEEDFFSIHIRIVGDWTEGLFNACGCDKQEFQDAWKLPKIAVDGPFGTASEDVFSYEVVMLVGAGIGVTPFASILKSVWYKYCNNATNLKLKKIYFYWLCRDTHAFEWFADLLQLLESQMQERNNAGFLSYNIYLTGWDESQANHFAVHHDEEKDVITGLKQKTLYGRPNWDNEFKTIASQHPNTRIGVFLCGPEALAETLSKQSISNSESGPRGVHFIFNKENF

[19] = target: NADPH oxidase 4 (Homo sapiens) (UniProt Q9NPH5); assay: compounds shifting NOX4 Amplex Red fluorescence – cell-based, HEK293-NOX4, tetracycline-induced, NOX inhibitor project, primary screen (AID 1160); conditions: HEK293-NOX4, Amplex Red H2O2 fluorescence, 45 min; higher = more signal, called active from +8 up or from −8 down
Chain of NADPH oxidase 4 (Homo sapiens) (Q9NPH5 whole entry, looked up): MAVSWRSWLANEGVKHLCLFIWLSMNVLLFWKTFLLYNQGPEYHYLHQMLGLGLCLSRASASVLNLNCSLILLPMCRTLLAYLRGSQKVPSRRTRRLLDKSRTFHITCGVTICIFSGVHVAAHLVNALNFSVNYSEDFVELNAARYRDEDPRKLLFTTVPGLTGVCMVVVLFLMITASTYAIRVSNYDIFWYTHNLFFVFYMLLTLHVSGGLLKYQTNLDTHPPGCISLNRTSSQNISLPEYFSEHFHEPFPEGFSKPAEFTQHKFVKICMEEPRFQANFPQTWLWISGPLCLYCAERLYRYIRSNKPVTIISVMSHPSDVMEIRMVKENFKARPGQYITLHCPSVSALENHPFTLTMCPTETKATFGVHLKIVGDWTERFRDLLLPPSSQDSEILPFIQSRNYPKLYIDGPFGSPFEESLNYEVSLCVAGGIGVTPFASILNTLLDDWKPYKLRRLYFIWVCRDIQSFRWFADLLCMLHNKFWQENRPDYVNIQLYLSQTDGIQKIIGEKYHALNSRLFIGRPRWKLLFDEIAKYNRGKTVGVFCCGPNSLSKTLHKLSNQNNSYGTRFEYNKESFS

[20] = target: NADPH oxidase 5 (Homo sapiens) (UniProt Q96PH1); assay: compounds shifting NOX5 Amplex Red fluorescence – cell-based, HEK293-NOX5, NOX inhibitor project, primary screen (AID 1161); conditions: HEK293-NOX5, ionomycin, 45 min, higher = more signal
Chain of NADPH oxidase 5 (Homo sapiens) (Q96PH1 whole entry, looked up): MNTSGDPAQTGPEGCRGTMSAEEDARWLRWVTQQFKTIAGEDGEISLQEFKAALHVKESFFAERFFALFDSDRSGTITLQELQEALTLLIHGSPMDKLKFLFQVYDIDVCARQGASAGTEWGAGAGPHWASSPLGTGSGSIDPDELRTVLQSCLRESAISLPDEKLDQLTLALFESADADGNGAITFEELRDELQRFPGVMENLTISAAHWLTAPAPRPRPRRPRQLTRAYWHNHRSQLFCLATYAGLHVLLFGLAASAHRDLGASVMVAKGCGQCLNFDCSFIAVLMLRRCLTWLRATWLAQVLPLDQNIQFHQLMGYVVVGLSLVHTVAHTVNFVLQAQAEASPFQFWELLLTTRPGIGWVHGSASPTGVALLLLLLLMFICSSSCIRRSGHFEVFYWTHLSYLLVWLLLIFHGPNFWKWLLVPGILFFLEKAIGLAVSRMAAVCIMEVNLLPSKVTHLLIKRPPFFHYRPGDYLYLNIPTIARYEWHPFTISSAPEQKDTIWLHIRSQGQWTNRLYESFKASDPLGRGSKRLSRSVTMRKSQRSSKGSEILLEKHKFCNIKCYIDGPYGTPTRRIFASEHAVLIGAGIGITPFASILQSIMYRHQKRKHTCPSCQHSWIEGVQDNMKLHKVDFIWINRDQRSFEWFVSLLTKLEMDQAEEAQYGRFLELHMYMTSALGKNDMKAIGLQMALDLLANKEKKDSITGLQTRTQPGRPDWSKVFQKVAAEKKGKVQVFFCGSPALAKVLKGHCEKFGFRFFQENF

Compound | composite z-score [1] | z-score [2] | z-score [3] | z-score [4] | z-score [5] | composite z-score [6] | composite z-score [7] | composite z-score (Torsin-1A (Homo sapiens) [8]) | composite z-score (Torsin-1A (Homo sapiens) [9]) | composite z-score [10] | z-score [11] | composite z-score [12] | z-score [13] | z-score [14] | z-score [15] | z-score [16] | z-score [17] | z-score [18] | z-score [19] | z-score [20]
CC(=O)NCCCC[C@@H]1NC(=O)[C@@H]2C[C@H](C(=O)NCc3ccc(F)cc3)[C@H](c3cccc(OCCO)c3)N2C1=O | 0.0719 | -0.608 (inactive) | -0.225 (inactive) | 0.537 (inactive) | 0.517 (inactive) | -0.454 | -0.0209 | 0.544 | 1.05 | 1.8 | 0.197 (inactive) | 0.0259 | 5.48 (inactive) | 0.503 (inactive) | -4.35 (inactive) | 0.374 (inactive) | -0.206 | 1.87 (inactive) | 1.42 (inactive) | 1.1
CCCC=C(CCC)[C@@H](NS(=O)(=O)c1ccc(C(F)(F)F)cc1)c1ccc(-c2ccccc2)cc1 | 0.281 | -2.08 (inactive) | 0.524 (inactive) | -0.372 (inactive) | 0.486 (inactive) | 0.991 | 0.0445 | 0.059 | 0.664 | 0.618 | -1.78 (inactive) | 0.448 | 2.51 (inactive) | 0.329 (inactive) | -0.516 (inactive) | 0.543 (inactive) | 1.47 | -1.57 (inactive) | -0.618 (inactive) | 2.7
Cc1ccc(S[C@]2(C(=O)NC3CC3)CC(=O)N(Cc3cc(C(F)(F)F)cc(C(F)(F)F)c3)[C@@H]2c2ccc(CO)cc2)cc1 | 0.134 | -2.38 (inactive) | -1.59 (inactive) | -0.374 (inactive) | 0.121 (inactive) | -0.103 | -0.128 | -0.408 | 0.227 | 1.38 | 0.537 (inactive) | -0.0186 | 1.21 (inactive) | -0.861 (inactive) | 1.08 (inactive) | -1.95 (inactive) | 0.95 | 0.249 (inactive) | -0.00878 (inactive) | 1.78
Cc1ccc(S[C@]2(C(=O)O)CC(=O)N(Cc3cc(C(F)(F)F)cc(C(F)(F)F)c3)[C@@H]2c2ccc(CO)cc2I)cc1 | 0.176 | -2.71 (inactive) | 0.519 (inactive) | 0.261 (inactive) | 0.859 (inactive) | -0.718 | -0.106 | -1.1 | -0.3 | 0.42 | 0.367 (inactive) | 0.26 | 5.86 (inactive) | 0.877 (inactive) | 1.03 (inactive) | 0.522 (inactive) | 0.243 | 1.75 (inactive) | -2.5 (inactive) | 0.547
N#Cc1ccc(NN2C(C(O)c3ccc(I)cc3)C=CC3C(=O)N(c4ccccc4)C(=O)C32)cc1 (stereo not given) | 0.205 | 0.559 (inactive) | -0.363 (inactive) | -1.49 (inactive) | -0.755 (inactive) | 0.941 | -0.0645 | -0.147 | 0.629 | -0.468 | -1.95 (inactive) | 0.526 | 9.81 (active) | 3.64 (inactive) | -1.43 (inactive) | 2.57 (inactive) | -0.484 | -2.64 (inactive) | -4.46 (inactive) | -2.48
C=C(CCCC)C(=O)CC[C@@H](OC(C)=O)c1ccccc1OCCO | -0.283 | -3.08 (inactive) | -0.206 (inactive) | 9.35 (active) | -0.841 (inactive) | -0.484 | -0.024 | -0.0615 | 0.915 | 0.276 | 0.377 (inactive) | -0.145 | 4.13 (inactive) | 0.663 (inactive) | -0.566 (inactive) | 0.7 (inactive) | -0.0442 | 0.356 (inactive) | -0.852 (inactive) | -1.68
COc1ccc([Si](C)(C)[C@@H]2[C@@H](CCO)O[C@]3(C(=O)N(Cc4ccccc4)c4ccccc43)[C@H]2C)cc1 | -0.0721 | -1.98 (inactive) | 0.773 (inactive) | 0.0352 (inactive) | -0.46 (inactive) | -0.155 | 1 | -0.239 | -0.283 | 0.0843 | 1.25 (inactive) | -0.0143 | 1.13 (inactive) | 0.81 (inactive) | 0.117 (inactive) | 0.353 (inactive) | 0.779 | 1.57 (inactive) | -0.523 (inactive) | 1.84
COCCOC(=O)N1C(=O)[C@@]2(c3cc(C#CCNC(N)=O)ccc31)[C@H](c1ccccc1OCCO)N1[C@H](c3ccccc3)[C@H](c3ccccc3)OC(=O)[C@H]1[C@@H]2C(=O)NC[C@H](O)c1ccccc1 | 0.439 | -0.429 (inactive) | -0.209 (inactive) | -1 (inactive) | 0.172 (inactive) | 0.903 | -0.0375 | 0.834 | 0.525 | 1.87 | 0.369 (inactive) | 0.346 | 2.18 (inactive) | 0.758 (inactive) | 0.299 (inactive) | 0.751 (inactive) | -0.209 | 1.02 (inactive) | 1.17 (inactive) | 0.219
